Assay results from the supplement of paper PMC7057948, “A genome-wide approach for identification and characterisation of metabolite-inducible systems” (Nature Communications, 2020).

What was measured:
Conditions in all cases: inducer concentration 5 mM; 6 h; Cupriavidus necator H16; minimal medium + 0.4% gluconate
[1] = test system: AcoR/P_H16_RS19445 acetoin biosensor (pEH052); assay: relative induction of RFP reporter vs primary effector (background-corrected); higher = stronger activation of the biosensor
Experimental: (§1)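 C. necator H16 strains, each carrying one of 21 transcription factor/inducible promoter–mRFP biosensor plasmids, were grown in minimal medium in 96-well plates (robotic platform). Each was exposed to 46 structurally or metabolically related compounds at 5 mM at 30 °C. OD-normalised RFP fluorescence was read 6 h later and expressed as relative induction (%) = 100 × (FL compound − FL uninduced)/(FL primary inducer − FL uninduced); mean of n=4.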

[2] = test system: AraC/P_araBAD L-arabinose biosensor (pEH176); assay: as above
Experimental: as §1

[3] = test system: BenM/P_H16_RS09790 benzoate biosensor (pEH148); assay: as above
Experimental: as §1

[4] = test system: FdsR/P_H16_RS03165 formate biosensor (pEH134); assay: as above
Experimental: as §1

[5] = test system: GabR/P_H16_RS23655 GABA biosensor (pEH256); assay: as above
Experimental: as §1

[6] = test system: HpdR/P_H16_RS18295 3-hydroxypropanoate biosensor (pEH010); assay: as above
Experimental: as §1

[7] = test system: KynR/P_H16_RS14030 L-kynurenine biosensor (pEH136); assay: as above
Experimental: as §1

[8] = test system: NahR/P_H16_RS08125 salicylate biosensor (pEH042); assay: as above
Experimental: as §1

[9] = test system: OapR/P_H16_RS01330 beta-alanine biosensor (pEH147); assay: as above
Experimental: as §1

[10] = test system: PcaQ/P_H16_RS30145 3,4-dihydroxybenzoate biosensor (pEH161); assay: as above
Experimental: as §1

[11] = test system: PhgR/P_H16_RS05530 phenylglyoxylate biosensor (pEH155); assay: as above
Experimental: as §1

[12] = test system: PhhR/P_H16_RS18365 L-phenylalanine biosensor (pEH137); assay: as above
Experimental: as §1

[13] = test system: SauR/P_H16_RS13695 sulfonatoacetate biosensor (pEH157); assay: as above
Experimental: as §1

[14] = test system: TtdR/P_H16_RS10665 tartrate biosensor (pEH083); assay: as above
Experimental: as §1

[15] = test system: XdhR/P_H16_RS05055 xanthine biosensor (pEH154); assay: as above
Experimental: as §1

[16] = test system: heterologous inducible system pEH002 (rhamnose/acrylate/cumate/itaconate set); assay: as above
Experimental: as §1

[17] = test system: heterologous inducible system pEH020 (rhamnose/acrylate/cumate/itaconate set); assay: as above
Experimental: as §1

[18] = test system: heterologous inducible system pEH040 (rhamnose/acrylate/cumate/itaconate set); assay: as above
Experimental: as §1

[19] = test system: heterologous inducible system pEH086 (rhamnose/acrylate/cumate/itaconate set); assay: as above
Experimental: as §1

[20] = test system: AcoR/P_H16_RS19445 acetoin biosensor (pEH052); assay: relative induction of RFP reporter vs primary effector; higher = stronger activation
Experimental: (§2)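 Orthogonality screen of 21 primary inducers against 21 transcription factor/inducible promoter–mRFP biosensors in C. necator H16 in minimal medium, robotic 96-well format, 5 mM inducer, 30 °C. OD-normalised RFP fluorescence was read 6 h later and expressed as relative induction (%) = 100 × (FL compound − FL uninduced)/(FL primary inducer − FL uninduced); mean of n=4. Cognate pairs (100% by definition) omitted.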

[21] = test system: AraC/P_araBAD L-arabinose biosensor (pEH176); assay: as above
Experimental: as §2

[22] = test system: BadR/P_H16_RS27200 cyclohexanecarboxylate biosensor (pEH159); assay: as above
Experimental: as §2

[23] = test system: BenM/P_H16_RS09790 benzoate biosensor (pEH148); assay: as above
Experimental: as §2

[24] = test system: FdsR/P_H16_RS03165 formate biosensor (pEH134); assay: as above
Experimental: as §2

[25] = test system: GabR/P_H16_RS23655 GABA biosensor (pEH256); assay: as above
Experimental: as §2

[26] = test system: HpdA/P_H16_RS24175 L-tyrosine biosensor (pEH158); assay: as above
Experimental: as §2

[27] = test system: NahR/P_H16_RS08125 salicylate biosensor (pEH042); assay: as above
Experimental: as §2

[28] = test system: OapR/P_H16_RS01330 beta-alanine biosensor (pEH147); assay: as above
Experimental: as §2

[29] = test system: PcaQ/P_H16_RS30145 3,4-dihydroxybenzoate biosensor (pEH161); assay: as above
Experimental: as §2

[30] = test system: PhgR/P_H16_RS05530 phenylglyoxylate biosensor (pEH155); assay: as above
Experimental: as §2

[31] = test system: SauR/P_H16_RS13695 sulfonatoacetate biosensor (pEH157); assay: as above
Experimental: as §2

[32] = test system: TtdR/P_H16_RS10665 tartrate biosensor (pEH083); assay: as above
Experimental: as §2

[33] = test system: XdhR/P_H16_RS05055 xanthine biosensor (pEH154); assay: as above
Experimental: as §2

[34] = test system: heterologous L-rhamnose-inducible system; assay: as above
Experimental: as §2

[35] = test system: heterologous acrylate-inducible system; assay: as above
Experimental: as §2

[36] = test system: heterologous cumate-inducible system; assay: as above
Experimental: as §2

[37] = test system: heterologous itaconate-inducible system; assay: as above
Experimental: as §2
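Throughout, for relative induction of RFP reporter vs primary effector (background-corrected): RFP excited at 585 nm with emission read at 620 nm, culture medium blanks subtracted from fluorescence and absorbance prior to normalisation.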

NC(=O)CC[C@H](N)C(=O)O [L-glutamine]
relative induction of RFP reporter [1]: -1.76% | relative induction of RFP reporter [2]: -0.022% | relative induction of RFP reporter [3]: -0.0444% | relative induction of RFP reporter [4]: 4.9% | relative induction of RFP reporter [5]: -2.05% | relative induction of RFP reporter [6]: -0.13% | relative induction of RFP reporter [7]: -0.513% | relative induction of RFP reporter [8]: 0.00325% | relative induction of RFP reporter [9]: -0.494% | relative induction of RFP reporter [10]: -0.146% | relative induction of RFP reporter [11]: -0.333% | relative induction of RFP reporter [12]: -0.432% | relative induction of RFP reporter [13]: 0.0183% | relative induction of RFP reporter [14]: 0.541% | relative induction of RFP reporter [15]: -0.666% | relative induction of RFP reporter [16]: 0.00684% | relative induction of RFP reporter [17]: -0.587% | relative induction of RFP reporter [18]: -2.02% | relative induction of RFP reporter [19]: 0.168%

O=CC(=O)O
relative induction of RFP reporter [11]: -0.587%

O=C(O)CC(CC(=O)O)C(=O)O [tricarballylate]
relative induction of RFP reporter [1]: -0.69% | relative induction of RFP reporter [2]: -0.0168% | relative induction of RFP reporter [3]: -0.036% | relative induction of RFP reporter [4]: -2.35% | relative induction of RFP reporter [5]: -2.41% | relative induction of RFP reporter [6]: -0.311% | relative induction of RFP reporter [7]: -0.332% | relative induction of RFP reporter [8]: -0.00531% | relative induction of RFP reporter [9]: -1.38% | relative induction of RFP reporter [10]: -0.249% | relative induction of RFP reporter [11]: -0.562% | relative induction of RFP reporter [12]: -0.293% | relative induction of RFP reporter [13]: 0.0103% | relative induction of RFP reporter [14]: 1.3% | relative induction of RFP reporter [15]: -1.15% | relative induction of RFP reporter [16]: 0.0188% | relative induction of RFP reporter [17]: -1.48% | relative induction of RFP reporter [18]: 0.497% | relative induction of RFP reporter [19]: -0.0817%

O=C(O)CCO [3-hydroxypropanoate]
relative induction of RFP reporter [20]: -1.52% | relative induction of RFP reporter [21]: -0.0357% | relative induction of RFP reporter [22]: 0.0132% | relative induction of RFP reporter [23]: -0.029% | relative induction of RFP reporter [24]: -8.81% | relative induction of RFP reporter [25]: -1.71% | relative induction of RFP reporter [26]: -0.172% | relative induction of RFP reporter [27]: 0.0108% | relative induction of RFP reporter [28]: 3.75% | relative induction of RFP reporter [29]: -0.224% | relative induction of RFP reporter [30]: -0.286% | relative induction of RFP reporter [31]: -0.00696% | relative induction of RFP reporter [32]: -0.346% | relative induction of RFP reporter [33]: -0.715% | relative induction of RFP reporter [34]: 0.00446% | relative induction of RFP reporter [35]: 2.83% | relative induction of RFP reporter [36]: -0.514% | relative induction of RFP reporter [37]: 0.017%

NCC(N)C(=O)O (stereo unspecified) [2,3-diaminopropanoate]
relative induction of RFP reporter [1]: 0.396% | relative induction of RFP reporter [2]: 0.013% | relative induction of RFP reporter [3]: 0.0534% | relative induction of RFP reporter [4]: -1.38% | relative induction of RFP reporter [5]: -1.16% | relative induction of RFP reporter [6]: 0.349% | relative induction of RFP reporter [7]: -0.43% | relative induction of RFP reporter [8]: 0.0162% | relative induction of RFP reporter [9]: 0.656% | relative induction of RFP reporter [10]: -0.0605% | relative induction of RFP reporter [11]: -0.221% | relative induction of RFP reporter [12]: 0.0532% | relative induction of RFP reporter [13]: -0.0132% | relative induction of RFP reporter [14]: -0.586% | relative induction of RFP reporter [15]: -0.1% | relative induction of RFP reporter [16]: 0.0204% | relative induction of RFP reporter [17]: -0.419% | relative induction of RFP reporter [18]: 2.94% | relative induction of RFP reporter [19]: 0.484%
